# Experimental data reported in PubChem BioAssay AID1347075 (National Center for Advancing Translational Sciences (NCATS), 2019).
# Hit rate of the full screen: of about 400,000 compounds, about 5,500 (1.4%) were called active. Entries that show only a call come without a potency. Not shown: some 9% with an inconclusive outcome. The call rests on the fitted dose curve; in most records, active means well fitted cell-killing curve with a large enough effect; inconclusive means small, poorly fitted or top-dose-only effect, or effect the other way; inactive means flat fitted curve, though single readings scatter. This excerpt belongs to a sample that is enriched for actives.
# Experiment: qHTS assay for MDR1-selective chemotherapeutics: Primary screen using the parental adenocarcinoma cell KB-3-1; further: nearly all actives have a fitted effect of over 60% in size
# Conditions: KB-3-1 viability, CellTiter-Glo ATP luminescence, 72 h; series mostly up to 46.1 µM
# In short: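 Cytotoxicity measured as CellTiter-Glo luminescence after 72 h at 37 C. Compound titrations were pinned onto drug-naive KB-3-1 parental adenocarcinoma cells grown in DMEM with 10% FBS, and normalized data fitted to concentration-response curves.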
# Potency means the concentration at half of the fitted maximal effect.
row,SMILES,Potency
1,Cc1ccc(CCC(=O)Nc2ncc(Cc3cc(Cl)ccc3Cl)s2)o1,1.16 µM (active)
2,CCOC(=O)c1cccc(NS(=O)(=O)c2cc(-c3cnc(C)o3)ccc2OC)c1,inactive
3,Cc1ccc([N+](=O)[O-])cc1S(=O)(=O)N1CCCN(C)CC1,inactive
4,Cc1ccc(C(=O)Nc2ccc3[nH]c(=O)c(=O)[nH]c3c2)cc1,inactive
5,Oc1ccccc1-c1nc(/C=C/c2ccc(F)cc2)no1,inactive
6,CCOC(=O)c1c(C)[nH]c(C)c1S(=O)(=O)N1CCCC(C(=O)NCc2ccccc2Cl)C1 (configuration not stated),inactive
7,COc1ccccc1/C=C/C=N/n1c(-c2ccc(Cl)cc2Cl)n[nH]c1=S,inactive
8,CC1CC(C)CN(C(=O)CSc2ccsc2[N+](=O)[O-])C1 (configuration not stated),inactive
9,Cc1ccc(CSc2oc(-c3cccs3)nc2S(=O)(=O)c2ccc(C)cc2)cc1,inactive
10,Cc1cc(C)c(C(=O)CSc2nc(C)cc(=O)[nH]2)c(C)c1,inactive
11,CC(=O)Nc1cccc(-c2ccnc3c2CC(C)(C(=O)NCc2ccccc2)O3)c1 (configuration not stated),2.91 µM (active)
12,COc1ccc(C)cc1-n1c(-c2ccc(C)cc2)cc2c1CC(C)(C)CC2=O,inactive
13,CCOc1ccccc1N1CCN(C(=O)c2ccc3[nH]c(C)c(C)c3c2)CC1,8.2 µM (active)
14,Cc1cc(C)c(NC(=O)c2cc3sc(Cl)cc3n2C)c(C)c1,inactive
15,CN(C)c1ccc(/C=C/c2sc3ccccc3[n+]2C)cc1,6.51 µM (active)
16,COc1ccc(NC(=O)CSc2nc3ccccc3[nH]2)cc1,inactive
17,Cc1ccccc1-c1nc(CS(=O)(=O)CC(=O)Nc2cc(Cl)cc(Cl)c2)c(C)o1,inactive
18,O=C(CSc1nnc(CNC(=O)c2ccccc2)n1-c1ccc(F)cc1)Nc1ccccc1F,inactive
19,O=C(NNC(=S)NC(=O)c1cn(-c2ccccc2)nc1-c1ccccc1)c1ccncc1,8.2 µM (active)
20,CC(C)Cn1c(=O)c2ccccc2n2c(-c3cccc(Cl)c3)nnc12,inactive
21,O=S(=O)(c1ccc(Br)cc1)c1nnn2c1nc(N1CCOCC1)c1sccc12,inactive
22,COc1ccc(NC(=O)CN2CCCN(Cc3ccccc3)S2(=O)=O)cc1,inactive
23,CCOC(=O)CSC1=C(C#N)C(c2sccc2C)CC(=O)N1 (configuration not stated),5.01 µM (active)
24,CCOCCn1ccc2c(OCC(=O)NCc3ccc(C)cc3)cccc2c1=O,inactive
25,CCN(CC)S(=O)(=O)c1ccc2c(c1)c(=O)c(C(=O)N1CCN(c3cccc(Cl)c3)CC1)cn2C,inactive
26,CC(C)c1ccc2oc(-c3cc(NC(=O)c4cccs4)ccc3Cl)nc2c1,inactive

row,SMILES,Potency
1,Cc1ccc2nc(CN3CCN(S(=O)(=O)c4ccc(C)c(C)c4)CC3)oc2c1,inactive
2,COc1cc(C(=O)Nc2ccc(OCc3cc(=O)n4cc(C)sc4n3)cc2)cc(OC)c1OC,inactive
3,COc1ccc(CNc2nc(NCc3ccc(OC)cc3)c3ncn(C4CCCC4)c3n2)cc1,6.51 µM (active)
4,COc1ccc(C(F)(F)F)cc1NC(=O)c1sc2nc(-c3cccs3)ccc2c1N,inactive
5,CCOc1ccc(NC(=O)Cn2c(=O)n(CCCC(=O)NCc3ccc4c(c3)OCO4)c(=O)c3ccccc32)cc1,inactive
6,Cc1ccc(C)c(N2CCN(C(=O)Cc3c(C(=O)O)c(C)cn3C)CC2)c1,inactive
7,Cc1ccc2nc(CNC(=O)c3ccccc3)[nH]c2c1,inactive
8,CCc1cccc(C)c1NC(=S)N(CCCN1CCN(C)CC1)Cc1cccs1,inactive
9,Cc1oc2ccc(O)c(CN3CCOCC3)c2c1C(=O)Nc1cccc(Cl)c1C,inactive
10,CCOc1ccc(-n2c(O)c(/C=N/Nc3nc(C)cc(C)n3)c3ccccc3c2=O)cc1,20.6 µM (active)
11,Cc1ccc(-c2cc(=O)c3ccc(F)cc3[nH]2)cc1,inactive
12,CCC(=O)N1CCc2cc(S(=O)(=O)NC(Cc3ccccc3)C(=O)NCc3ccccc3)ccc21 (configuration not stated),inactive
13,COc1ccc(CCNC(=O)COC(=O)c2cc(=O)c3ccccc3o2)cc1,inactive
14,CC1CN(C(=O)N2CCC(C(=O)NCc3cccs3)CC2)c2ccccc2O1 (configuration not stated),inactive
15,Cc1ccc(C=O)cc1Cl,inactive
16,COc1ccc(OC)c(NC(=O)Cn2c(=O)n(Cc3ccccc3)c(=O)c3ccccc32)c1,inactive
17,CN(C)c1ccc(/C=C2\C=Cc3ccccc32)cc1Br,inactive
18,CCCCn1c(=N)c(S(=O)(=O)c2ccccc2)cc2c(=O)n3cccc(C)c3nc21,inactive
19,Cc1ccc(C)c(-n2c(SCC(=O)O)nc3sc4c(c3c2=O)CCCC4)c1,inactive
20,CCOc1ccc(NC(=O)C(=O)NCCc2csc3nc(-c4ccccc4F)nn23)cc1,inactive
21,CN(Cc1cn(Cc2ccc(C(F)(F)F)cc2)nn1)C1CN(Cc2cn(Cc3ccc(C(F)(F)F)cc3)nn2)S(=O)(=O)C1 (configuration not stated),10.3 µM (active)
22,CCc1ccccc1NS(=O)(=O)c1ccc2nc(-c3ccccc3)[nH]c2c1,inactive
23,Cc1ccccc1CNC(=O)c1cccc(NC(=O)c2nsc3ccccc23)c1,inactive
24,Cn1c(=O)c2c(nc(NCCc3ccccc3)n2Cc2ccccc2Br)n(C)c1=O,inactive
25,COc1ccc(Cl)cc1NC(=O)CN(C)C(=O)c1ccc2n[nH]nc2c1,inactive
26,NS(=O)(=O)c1ccc(NC(=O)C(=O)Nc2ccc3nc4n(c(=O)c3c2)CCCCC4)cc1,inactive

row,SMILES,Potency
1,N#Cc1ccc[n+](CC(=O)c2ccc(O)c(O)c2)c1,inactive
2,CCCC(=O)Nc1cc(OCC)c(NC(=O)NC2CCCCC2)cc1OCC,inactive
3,COc1ccc(-c2noc(CCC(=O)N(C)c3ccccc3C)n2)cc1,inactive
4,O=C(NNC(=O)c1ccccc1O)c1ccccc1O,2.59 µM (active)
5,COc1cc(C=C(OC(C)=O)c2ccc3c(c2)OCO3)cc(OC)c1OC,inactive
6,Cc1cc(Cl)ccc1OCC(=O)N(Cc1ccc(N(C)C)cc1)C1CCS(=O)(=O)C1 (configuration not stated),inactive
7,CN(C(=O)CSc1nc2ccccc2n1Cc1ccccc1C#N)c1ccccc1,inactive
8,CC1CC(C)CN(C/C=C/c2ccccc2[N+](=O)[O-])C1 (configuration not stated),inactive
9,O=C(c1ccc(Br)cc1)N(Cc1cccs1)c1ccc(F)cc1,inactive
10,O=C(Nc1cccc(S(=O)(=O)Nc2ccc(Cl)cc2)c1)c1ccc2c(c1)OCCO2,8.2 µM (active)
11,COC(=O)C1=C(Nc2ccc(C)cc2)C=C(C)C(C(=O)OC)C1c1ccc(F)cc1 (configuration not stated),11.2 µM (active)
12,CN(C(=O)c1cccc(OC2CCN(S(=O)(=O)N(C)C)CC2)c1)C1CCOC1 (configuration not stated),inactive
13,COc1cc2c(cc1OC)CN(C(=O)c1cc(=O)c3ccccc3o1)CC2,2.91 µM (active)
14,CC[C@H]1CN2CCc3cc(OC)c(OC)cc3[C@@H]2C[C@@H]1C[C@H]1NCCc2cc(OC)c(OC)cc21,0.259 µM (active)
15,COc1ccc2nc(N3CCN(C(=O)c4ccc([N+](=O)[O-])o4)CC3)sc2c1,16.4 µM (active)
16,COc1ccccc1NC(=O)C(=O)c1cc(C)n(-c2ccccc2F)c1C,inactive
17,COc1ccc2c(c1)c(N1CCCC1=O)c(C(=O)Nc1ccccc1C(F)(F)F)n2C,inactive
18,COc1ccc(C(=O)NNc2cc(C)nc(NNC(=O)c3ccc(OC)cc3)n2)cc1,inactive
19,Cn1ccc(=NC=C(C#N)C#N)c2ccccc21,inactive
20,O=C(Nc1ccccc1N1CCN(C(=O)c2ccccc2)CC1)c1ccco1,inactive
21,O=C(Nc1nnc(C2CC(=O)N(c3ccc(Cl)cc3)C2)s1)c1ccco1 (configuration not stated),inactive
22,Cc1cc2c(cc1C)C(c1cccc(OC(C)C)c1)CC(=O)N2 (configuration not stated),inactive
23,COC(=O)COc1cccc2c(=O)n(CC(=O)NCc3ccccc3)ccc12,6.51 µM (active)
24,Cc1csc(NC(=S)Nc2cccc(Cl)c2)n1,20.6 µM (active)
25,CCN(CC)CCCC(C)n1c2nc(=O)[nH]c(=O)c-2nc2cc(Cl)ccc21 (configuration not stated),6.51 µM (active)
26,COc1cccc2cc(-c3nc(Cl)c4c5c(sc4n3)CC(C)CC5)c(=O)oc12 (configuration not stated),inactive

row,SMILES,Potency
1,COc1ccccc1CNS(=O)(=O)c1cc(Br)cc2c1N(C(C)=O)C(C)C2 (configuration not stated),inactive
2,Cc1ccc2c(c1)c1c(c(=O)n(-c3ccccc3)c(=O)n1CC(=O)c1ccc(Cl)cc1)n2C,inactive
3,COc1cc2c(=O)c(S(=O)(=O)c3ccc(C(C)C)cc3)cn(Cc3ccccc3C)c2cc1OC,inactive
4,COc1ccc(C(=O)NCC(c2ccc(N(C)C)cc2)N2CCc3ccccc32)c(OC)c1 (configuration not stated),inactive
5,COc1cccc(C(=O)NCc2ccc3c(c2)CCN3C(=O)c2ccncc2)c1,inactive
6,CC(C)(C)c1ccc(S(=O)(=O)N2CCN(C(=O)c3cc(-c4ccc(Br)cc4)n[nH]3)CC2)cc1,inactive
7,COc1ccc(CNC(=O)CSCc2nc(-c3ccccc3F)oc2C)cc1,inactive
8,Cc1cc(Cl)ccc1NC(=S)N1CCC(C(N)=O)(N2CCCCC2)CC1,inactive
9,COc1ccccc1NC1=NC(c2ccc(Cl)cc2)N=C(N)N1 (configuration not stated),3.66 µM (active)
10,Cn1c(-c2ccco2)nc2cc3ccccc3cc21,18.4 µM (active)
11,Cc1ccc(CNC(=O)c2c(O)nc3c(C)cccn3c2=O)cc1,inactive
12,COc1cccc(N2CCN(S(=O)(=O)c3cc(Br)cc4c3N(C(=O)C3CC3)CC4)CC2)c1,inactive
13,CC(=O)Nc1cccc(-c2ccnc3c2CC(C)(C(=O)NCc2ccco2)O3)c1 (configuration not stated),inactive
14,COc1ccccc1Nc1nc(N)nc(N)c1S(=O)(=O)c1ccccc1,inactive
15,Cc1ccc(CNC(=O)CSc2c(C)cnc3c2c(=O)n(C)c(=O)n3C)cc1,inactive
16,Cc1cc(C(=O)CSc2nc(N)cc(=O)[nH]2)c(C)n1CCc1ccc(Cl)cc1,inactive
17,COc1ccc(C)cc1NC(=O)CCS(=O)(=O)c1cccc2nonc12,inactive
18,COc1cc(C(=O)Nc2ccc(OCc3cc(=O)n4ccc(C)cc4n3)cc2)cc(OC)c1OC,inactive
19,COc1cc(OC)c(NC(=O)c2nc(-c3ccncc3)no2)cc1Cl,inactive
20,COc1cccc(OC)c1C(=O)N1CCN(Cc2ccccc2F)CC1,inactive
21,CCN(CC)S(=O)(=O)c1ccc(N2CCCC2)c(NC(=O)c2ccc([N+](=O)[O-])o2)c1,6.51 µM (active)
22,CCc1ccc(-c2nn3c(C)nnc3s2)cc1NC(=O)c1ccc(-c2cccc(Cl)c2)o1,inactive
23,Cc1ccc(CNS(=O)(=O)c2ccc(C(=O)N(C)C)s2)cc1,inactive
24,CCOc1ccc(CNCc2c(C(=O)O)c(C)n(Cc3cccc(OC)c3)c2C)cc1OC,inactive
